Measured values: PubChem BioAssay AID504832 (National Center for Advancing Translational Sciences (NCATS), 2011)
In all, about 310,000 compounds went through this assay and about 18,000 (5.8%) were called active. Another 22% or so got no clear call; they are omitted. This is one part of a sample in which actives are shown more often than they occur. Unmarked numbers belong to inactive results. The call rests on the fitted dose curve; in most records, active means well fitted inhibition curve with a large enough effect; inconclusive means small, poorly fitted or top-dose-only effect, or another doubt; inactive means no such curve, though single readings can be large or run the other way.

test: Primary qHTS for delayed death inhibitors of the malarial parasite plastid, 48 hour incubation; details: P. falciparum luciferase growth in erythrocytes; series mostly up to 28.7 µM; activity change, negative = inhibition: at the top concentration
Outline: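 Compounds are pin-transferred into medium, infected erythrocytes (2% hematocrit, 0.1% parasitemia final) are added, and plates sit one parasite generation at 37 C in 5% CO2. Detection reagent is then added and luminescence measured.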
On the % scale 0 is the no-effect control and ±100 the full control effect; potency means the concentration at half of the fitted maximal effect.

| SMILES | Potency | activity change, negative = inhibition |
| --- | --- | --- |
| CC(OC(=O)c1ccc(-n2cnnn2)cc1)C(=O)NCc1ccccc1 (stereo not drawn) |  | -13.8% |
| COc1ccc(NC(=O)CN2CCN(S(=O)(=O)c3ccc(F)cc3)CC2)cc1Cl |  | -13.7% |
| COc1ccc(NC(=O)N2CCC(Cc3ccccc3)CC2)cc1 |  | -24.4% |
| CN(C)S(=O)(=O)c1ccc(N2CCCC2)c(C(=O)NCc2ccccc2)c1 |  | -7.21% |
| Cc1ccc(NS(=O)(=O)c2ccc3c(c2)oc(=O)n3C)c(C)c1 |  | 22% |
| O=C1NC[C@@H](Cc2ccc(O)cc2)N(CCc2cccc(F)c2)C1=O |  | -26.7% |
| Cc1ccn2c(=O)c(C(=O)NCCC3=CCCCC3)c(O)nc2c1 |  | -26.9% |
| O=C(NCCS(=O)(=O)N1CCN(c2ccccc2)CC1)c1ccco1 |  | 4.48% |
| O=C(NCCCN1CCOCC1)c1ccc([N+](=O)[O-])cc1[N+](=O)[O-] |  | 8.63% |
| COc1cccc(C(C(=O)NC2CCCC2)N(C(=O)c2ccco2)c2cccc(C(C)=O)c2)c1OC (stereo not drawn) | 1.85 µM (active) |  |
| COc1ccc(NC2CCCN(C(=O)c3ccncc3)C2)cc1 (stereo not drawn) |  | -18.3% |
| O=C(/C=C/c1ccccc1)c1ccccc1O |  | 28.4% |
| CC(C)c1ccc(S(=O)(=O)N2CCC3(CC2)OCCO3)cc1 |  | -3.34% |
| Cc1ccc(C)c(OCCC(=O)OCC(=O)N2CCN(c3ccccc3)CC2)c1 |  | 7.54% |
| Cc1ccc(S(=O)(=O)N2CCOCC2)cc1C(=O)NC(=S)N(Cc1ccccc1)C(C)C |  | -2.96% |
| Cc1ccccc1N1CCN(C2CCCN(C(=O)c3ocnc3C)C2)CC1 (stereo not drawn) |  | -4.29% |
| O=C(Cn1nnc(-c2ccccc2)n1)NC(=O)NC1CCCC1 |  | 9.86% |
| Cc1cc(NC(=O)COC(=O)c2ccc(F)c(S(=O)(=O)N3CCOCC3)c2)no1 |  | 14.3% |
| NS(=O)(=O)c1cccc(NC(=O)CN2CCCc3ccccc32)c1 |  | -0.755% |
| CCOc1ccc(CN2CCN(CCCc3ccccc3)C(CCO)C2)cc1 (stereo not drawn) |  | -7.9% |
| COc1ccc(Cc2nc3ccc(C(=O)N4CCC(N(C)C)C4)cc3o2)cc1 (stereo not drawn) |  | -3.86% |
| Cc1cccc(NS(=O)(=O)c2ccc([N+](=O)[O-])cc2)n1 |  | -2.21% |
| CCOC(=O)N1CCC(NC(=O)c2cnn3ccccc23)CC1 |  | 3.52% |
| CCOC(=O)c1ccc(NC(=O)C2CC(=O)N(c3ccc4c(c3)OCCO4)C2)cc1 (stereo not drawn) |  | -24.2% |
| Cc1ccc(S(=O)(=O)Cc2cc(-c3ccc(Cl)cc3)no2)cc1 |  | -33.3% [at 5.75 µM] |
| COc1ccc(N2CCN(C(=O)c3ccc(N4CCCCS4(=O)=O)cc3)CC2)cc1 |  | -9.38% |

| SMILES | Potency | activity change, negative = inhibition |
| --- | --- | --- |
| COc1ccc(C(=O)NC2CCN(C(=S)Nc3ccccc3)CC2)cc1 |  | -12.9% |
| COc1cccc(N2CC(C(=O)Nc3c(C)cccc3C)CC2=O)c1 (stereo not drawn) |  | -9.22% |
| CC(C(=O)NC1CCCC1)N1CCN(S(=O)(=O)c2ccccc2Cl)CC1 (stereo not drawn) |  | -12% |
| Cc1cc(-c2csc(N)n2)c(C)n1Cc1ccccc1 | 11.7 µM (active) |  |
| CCCCC(=O)Nc1c2c(nn1-c1ccc([N+](=O)[O-])cc1)CS(=O)(=O)C2 |  | 11.6% |
| CCOc1cc(NC(=O)c2ccccc2C(=O)O)c(OCC)cc1NC(=O)c1ccccc1F | 4.15 µM (active) |  |
| N#CC1(NC(=O)COC(=O)Cc2n[nH]c(=O)c3ccccc23)CCCCC1 |  | 23.3% |
| CCOCCCNC(=O)c1cc2c(=O)n3ccccc3nc2s1 |  | 68.5% |
| OC(COc1ccccc1)Cn1cc(Br)cn1 (stereo not drawn) |  | 21.9% |
| CN(C)CCCN1C(=O)CSC1c1ccc([N+](=O)[O-])cc1 (stereo not drawn) |  | -1.3% |
| Cc1ccc(NS(=O)(=O)c2ccc(-c3coc(C)n3)cc2)c(C)c1 |  | 32.4% |
| CCOc1ccc(S(=O)(=O)Nc2ccc(OC)nc2)cc1 |  | 8.27% |
| COc1ccc(C/C(C)=N/NC(=O)c2ccncc2)cc1 |  | -0.335% |
| O=C(N/N=C\c1cc2c(cc1Cl)OCO2)c1ccc(Br)s1 |  | 9.16% |
| CN(CC(=O)Nc1cccc(F)c1)C(=O)CC1CCCC1 |  | -5.39% |
| Cc1nnc2n1N=C(c1ccccc1)CS2 |  | 1.87% [at 0.00184 µM] |
| CN(C)CCCCCN(C)Cc1cc2ccccc2o1 | 4.65 µM (active) |  |
| COc1cccc(NC(=O)NCc2ccc(F)cc2)c1 |  | 17.6% |
| O=C(NCCCn1ccnc1)Nc1ccc(Cl)cc1Cl |  | -10.3% |
| O=C(Nc1ccc(O)cc1)c1ccc(NC(=O)c2ccco2)cc1 |  | 81.7% |
| CCC(=C/c1sc2ccc3ccccc3c2[n+]1C)/C=C1\Sc2ccc3ccccc3c2N1C | 0.928 µM (active) |  |
| C=CCN1C2CCCC1CC(NC(=S)Nc1cccc(OC)c1)C2 (stereo not drawn) |  | -19.1% |
| S=C(Nc1ccc(Cl)cc1Cl)N1CCCC1 |  | 54.8% |
| CCc1ccc(N(CC(=O)NCc2cccnc2)S(=O)(=O)c2ccccc2)cc1 |  | 97.9% |
| CCCCNC(=O)N(O)C1N(/N=C/c2ccc(N(C)C)cc2)C(=S)SC1(C)C (stereo not drawn) |  | -2.29% [at 0.00184 µM] |
| O=C(Nc1ccc(NC(=O)c2ccco2)c(Cl)c1)c1cccc([N+](=O)[O-])c1 | 10.4 µM (active) |  |

| SMILES | Potency | activity change, negative = inhibition |
| --- | --- | --- |
| Cc1ccc(C(=O)OCC(=O)NC(=O)Cc2ccccc2)c(O)c1 |  | 0.538% |
| OC(CNCC1CCCO1)Cn1c2ccc(Br)cc2c2cc(Br)ccc21 (stereo not drawn) | 0.586 µM (active) |  |
| CC(=O)Nc1ccc(NC(=O)C(C)OC(=O)C2CC(=O)N(CCc3ccccc3)C2)cc1 (stereo not drawn) |  | -8.33% |
| CCOc1cc(/C=N/NC(=O)CN2CCCCC2)ccc1O |  | 37.9% |
| Cc1nnc(SCC(=O)N2c3ccccc3C(C)(c3ccc(Cl)cc3)CC2(C)C)s1 (stereo not drawn) | 10.4 µM (active) |  |
| CS/C(=C\C(=O)c1ccco1)Nc1ccccc1Cl | 8.28 µM (active) |  |
| O=C(c1ccc(-n2cnnn2)cc1)N1CCN(C(c2ccccc2)c2ccccc2)CC1 | 2.62 µM (active) |  |
| O=C(C(c1ccccc1)c1ccccc1)N1CCN(CC(O)COc2ccccc2)CC1 (stereo not drawn) | 10.4 µM (active) |  |
| CCOc1ccc2[nH]c(=O)c(CN(CCCO)S(=O)(=O)c3ccc(F)cc3)cc2c1 |  | -19% |
| COC(=O)c1cnc(Nc2cc(C)ccc2OC)c2ccccc12 | 10.4 µM (active) |  |
| COC(=O)c1ccc(CSc2ccccc2C)o1 |  | -1.17% |
| CN1C(=O)/C(=C/c2ccc(C(=O)NC3CCCC3)cc2)Oc2ccccc21 |  | -20.2% |
| Cc1noc(C)c1COC(=O)c1cc2ccccc2cc1O |  | 22.6% |
| CC1CCCN(S(=O)(=O)c2ccc(-c3ccc(=O)[nH]n3)o2)C1 (stereo not drawn) |  | -25.8% |
| O=c1[nH]c(CSc2ccccc2)nc2c1oc1ccccc12 | 10.4 µM (active) |  |
| CC(C)[C@H](NC(=O)N1CCn2c1nc1ccccc12)C(=O)NCc1ccc2c(c1)OCO2 |  | -9.51% |
| Cc1ccccc1NC(=O)C1CCCN(C(=O)NCc2ccccc2)C1 (stereo not drawn) |  | 14.4% |
| COc1ccc(NC(=O)[C@H](NC(=O)[C@@H]2Cc3ccccc3CN2)c2ccccc2)cc1 |  | -16.2% |
| Cc1nc(C)c(-c2nnc(-c3cccc(S(=O)(=O)N(C)C)c3)o2)cc1C(=O)NN |  | 7.9% |
| COc1cccc2c(N/N=C/c3ccco3)cc(C)nc12 |  | 59.2% |
| COc1ccccc1C(c1nnnn1CC1CCCO1)N1CCN(c2ccccc2)CC1 (stereo not drawn) | 11.7 µM (active) |  |
| Cc1cccc(C)c1OCCN1CCOCC1 |  | 12.2% |
| O=C(COc1coc(CN2CCN(c3ccccc3)CC2)cc1=O)N1CCc2ccccc21 |  | -2.8% |
| COCc1cc(=O)n2[nH]c(C)c(-c3ccccc3)c2n1 |  | -9.29% |
| Cc1ccc(-c2cc(C(=O)Nc3nn[nH]n3)c3ccccc3n2)c(C)c1 |  | -32% |
| COc1ccc(NC(=O)COc2ccc(C(=O)c3ccc(F)cc3)cc2)cc1S(N)(=O)=O |  | -17.7% |

| SMILES | Potency | activity change, negative = inhibition |
| --- | --- | --- |
| C=CCNC(=O)COc1coc(CN2CCN(Cc3ccccc3)CC2)cc1=O |  | 10.4% |
| CC(C)=N/N=C1/NC(=O)C(Cc2ccccc2)S1 (stereo not drawn) |  | -27.8% |
| CC(OC(=O)CN1C(=O)COc2ccccc21)C(=O)NCc1ccc(F)cc1 (stereo not drawn) |  | -14.5% |
| Cc1ccc(NS(=O)(=O)c2ccc3c(c2)NC(=O)CO3)cc1 |  | 16.8% |
| CC(C)(C)c1cc(C(=O)NN)n(Cc2ccc(Cl)cc2Cl)n1 | 10.4 µM (active) |  |
| COc1ccc(/C=C/C2=CC(C)(C)NC(=S)N2)c(OC)c1 | 10.4 µM (active) |  |
| O=C(N/N=C/c1ccc([N+](=O)[O-])o1)c1cccc(S(=O)(=O)N2CCOCC2)c1 | 3.7 µM (active) |  |
| O=C(CCCCCn1c(=O)[nH]c2ccccc2c1=O)NCCc1c[nH]c2ccccc12 | 8.28 µM (active) |  |
| Cc1ccc2nc(-c3ccncc3)cc(C(=O)Nc3ccncc3)c2c1 | 13.1 µM (active) |  |
| CCOC(=O)c1sc(NC(=O)C2CSC3(C)CCC(=O)N23)nc1C (stereo not drawn) |  | -29.7% |
| COc1c(C)cccc1C(=O)Nc1cc(Cl)ccc1N1CCOCC1 |  | -1.23% |
| CCNC(=S)N(CCN(CC)CC)Cc1cc2cc3c(cc2[nH]c1=O)OCCO3 |  | -16.8% |
| CC(=O)Nc1c2c(nn1-c1cccc(C)c1)CSC2 |  | 0% |
| NS(=O)(=O)c1ccc2nc(NC(=O)CS(=O)(=O)c3ccc(F)cc3)sc2c1 |  | 0.278% |
| CCCCCNC(=O)C1c2ccccc2Oc2ccccc21 |  | -2.43% |
| COc1cccc(C2CC(c3cccs3)=NN2C(=O)CSC2=NCCS2)c1OC (stereo not drawn) | 10.4 µM (active) |  |
| Cc1nnc(SCC(=O)N/N=C/c2cn(-c3ccccc3)nc2-c2ccc(F)cc2)n1-c1ccccc1 |  | -22% |
| COc1ccc(NC(=O)CCn2ccnc2)c(OC)c1 |  | 2.35% |
| CN(c1ccccc1)S(=O)(=O)c1cccc(NC(=O)Cc2ccc(Cl)cc2)c1 | 11.7 µM (active) |  |
| O=C(Cn1cnc2ccccc2c1=O)Nc1cccc(S(=O)(=O)N2CCCCC2)c1 |  | -10.9% |
| COc1ccc(NC(=O)C2CCN(S(=O)(=O)c3ccc4[nH]c(=O)oc4c3)CC2)c(OC)c1 |  | -16.8% |
| COc1ccc(C(CC(=O)N2CCN(c3ccccc3)CC2)c2c(O)cc(OC)cc2OC)cc1 (stereo not drawn) | 10.4 µM (active) |  |
| CN(CC(=O)Nc1cccc(F)c1)C(=O)C1CSC2(C)CCC(=O)N12 (stereo not drawn) |  | -0.11% |
| O=C(COC(=O)Cn1[nH]c(=O)c2ccccc2c1=O)Nc1c(Cl)cccc1C(F)(F)F |  | 36.6% |
| COC(=O)c1[nH]c2ccc(Br)cc2c1NC(=O)Oc1ccccc1 |  | -15.2% |
